Jurkat NFkB inh: lowers PMA/ionomycin-induced NF-kB signal in Jurkat cells. PMA/ionomycin-induced NF-kB luciferase reporter, luminescence. inhibition, % at 4 µM. 330,000 compounds, 0.53% hits. AID 435003; in the data active = inhibition above about 50%
697 NFkB inh: inhibitors of the PMA/ionomycin-induced NF-kB reporter in 697 B cells | 697 B-cell NF-kB luciferase reporter, 16 h | inhibition, % at 4 µM | 330,000 compounds, 0.33% hits; in the data active = inhibition above about 35%
NTR1 ag: activates human neurotensin receptor 1 | NTR1-U2OS beta-arrestin-GFP spot imaging, agonist mode | P30989 | 330,000 compounds, 0.17% hits | activation, % at 20 µM;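 active = activation at or above 40% of the spot to cytoplasm intensity ratio, with at least 20 cells analyzed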
Mdm2 MdmX PPI: inhibitors of human Mdm2/MdmX interaction | inhibition, % at 8 µM | 330,000 compounds, 3% hits | AID 485346 | SaOS-2 split-luciferase Mdm2/MdmX complementation, luminescence;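 active = inhibition of at least 50% at 8 µM in the primary screen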
Bfl-1 A1 inh: inhibitors of the anti-apoptotic protein A1, read as caspase activation; MEF A1-2A-BIM cells, Caspase-Glo 3/7 luminescence, 3 h; percent of clofoctol response, vehicle zero; caspase activation, % (no concentration beside the values); 330,000 compounds, 0.066% hits; AID 2462;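 active = over half of replicate activation scores above 10%, or exactly half above 10 with the replicate mean above 10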
Beta cell apopt: blocks beta cell apoptosis; INS-1E cytokine-induced death, ATP luminescence, 48 h; percent of positive-control rescue, neutral wells zero; 300,000 compounds, 0.8% hits; AID 435005; protection from apoptosis, % (no concentration beside the values);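 active = Every replicate reaches about 75%, or at least half do and their mean reaches it too, limit read from the data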;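 also: higher means more ATP so stronger rescue from cytokine killing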
Mdm2-MdmX conf: confirmation of human Mdm2/MdmX interaction inhibitors; inhibition, % at 8 µM; Mdm2-MdmX binding, luminescent assay; shares compounds with Mdm2 MdmX PPI; 10,000 compounds, 55% hits; in the data active = inhibition above about 40%
FLuc counter: full-length luciferase inhibition in Mdm2/MdmX counter-screen; inhibition, % at 8 µM; 6,200 compounds, 77% hits; SaOS-2 full-length luciferase counterscreen, luminescence; AID 504607; shares compounds with Mdm2 MdmX PPI;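 active = mean inhibition at 8 µM reaching about 37%, which flags the compound as non-specific, limit read from the data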;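 also: p53-null SaOS-2 cells with luciferase driven by a doxycycline-inducible promoter; compound on cells about two nights before reading with doxycycline added after day one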
Of the large screens only hits and unclear results are named; the others gave an inactive call (follow-up assays come after a bar, where shown). Most compounds without a hit are left out; they make up all but 3.8% or so of the library.

CCN(CC)C(=O)c1sc(NC(=O)C(Sc2ccccc2)c2ccccc2)c(C(=O)OC(C)C)c1C (centres undefined)	Mdm2 MdmX PPI 58 | Mdm2-MdmX conf inactive
CC(=O)c1ccccc1NC(=O)COC(=O)c1cc2ccccc2[nH]1	none
COc1cccc(C(=O)Oc2c(CN3CCOCC3)cc(Cl)c3cccnc23)c1	Mdm2 MdmX PPI 53.5, Beta cell apopt 89.9 | Mdm2-MdmX conf 56.1 | FLuc counter 49.4
CC(=O)c1c(C)[nH]c(C(=O)NCC2CCCCC2)c1C	none
Cc1ccc(CN2CCCN(C)CC2)c(C)c1	none
Cc1[nH]c2ccccc2c1C(=O)CSc1nc2ccccc2c(=O)n1CCCN1CCOCC1	Mdm2 MdmX PPI 59 | Mdm2-MdmX conf inactive
O=C(Cc1ccccc1)NCCS(=O)(=O)N1CCN(c2cccc(Cl)c2)CC1	none
O=C1c2cc(O)c(O)cc2S(=O)(=O)C1c1ccccc1 (centres undefined)	none
O=C(COC(=O)c1cc([N+](=O)[O-])ccc1N1CCOCC1)Nc1cccc(F)c1	none
CCC1(c2ccc(F)cc2)NC(=O)N(CC(=O)c2cc(C)n(C3CC3)c2C)C1=O (centres undefined)	none
Cc1cccc2sc(N(CCCN(C)C)C(=O)c3ccc(S(=O)(=O)N4CCc5ccccc5C4)cc3)nc12	Mdm2 MdmX PPI 63.6 | Mdm2-MdmX conf inactive
COc1ccc(C2c3c(-c4ccccc4O)n[nH]c3C(=O)N2CCc2ccc(OC)c(OC)c2)cc1 (centres undefined)	none
Cc1cc(C(=O)OCC(=O)NCc2ccc(Cl)cc2Cl)c(C)o1	none
O=C1CC(c2ccccc2Cl)CC(O)=C1C=NCCCO (centres undefined)	none
O=C(Nc1ccc(S(=O)(=O)Nc2nccs2)cc1)c1cccc(N2C(=O)c3ccccc3C2=O)c1	none
CCN(C(=O)c1cc2c(=O)[nH]c3ccc(C)cc3c2s1)c1cccc(C)c1	none | Mdm2-MdmX conf 52 | FLuc counter 64
CC(=O)c1cccc(NC(=O)CSc2nc3ccccc3c(=O)n2CCCN2CCOCC2)c1	none
CCC/C=N/Nc1nc2ccccc2s1	none
CN(C)CCOc1ccc(-c2c(-c3ccsc3)sc3ccccc23)cc1	Mdm2 MdmX PPI 93 | Mdm2-MdmX conf inactive
N/C(Cc1ccc(Cl)cc1)=N\OC(=O)c1cccc2ccccc12	Mdm2 MdmX PPI 98.7 | Mdm2-MdmX conf 76.4 | FLuc counter 38.8
O=C(NC(=C(Cl)Cl)S(=O)(=O)c1ccc(Cl)cc1)c1ccccc1	Mdm2 MdmX PPI 61.7 | Mdm2-MdmX conf 57.8 | FLuc counter inactive
CC(C)(C)c1ccc2c(c1)N(CC(=O)N1CCCC1)C(=O)CO2	none
CC(C)Cc1nc2sc3c(NCc4ccco4)ncnc3c2c2c1COC(C)(C)C2	none
O=C(N/N=C/c1sc(N2CCOCC2)nc1-c1ccccc1)c1ccccc1O	none
C=CCNc1nc2c(c(=O)[nH]c(=O)n2C)n1CCCc1ccccc1	none
Cc1ccc(S(=O)(=O)Nc2cccc(-c3ccc4nnc(C)n4n3)c2)s1	Mdm2 MdmX PPI 64.7 | Mdm2-MdmX conf inactive
Cc1ccc(N(CC(=O)N2CCCCCC2)S(=O)(=O)c2ccccc2)cc1	none
O=C(Nc1ccc2c(c1)OCO2)c1cc(-c2ccc(O)cc2)on1	Mdm2 MdmX PPI 84 (no result: Beta cell apopt) | Mdm2-MdmX conf inactive
O=C(CCC(=O)Nc1ccc(Br)cc1)N/N=C/c1ccccc1O	Mdm2 MdmX PPI 67 | Mdm2-MdmX conf 68 | FLuc counter 48
Cc1cc(NC(=O)CCCSc2nc(-c3ccco3)cc(C(F)(F)F)n2)no1	none

Bioassay records as filed in PubChem.
